{"source": "ChEMBL document CHEMBL3988442", "about": "“University of Dundee, Small-Polar-MMV Screening Library” (2021)", "note": "About 13,000 (27%) of roughly 48,000 compounds showed an effect of 50% or more. Some of the results follow.", "data": [{"test_system": "Wolbachia pipientis", "assay": "Anti-Wolbachia Cell-Based Screen", "type": "functional", "design": "scale not given: in the data most compounds retested in dose-response had high values", "settings": "5 µM", "units": {"Percent Effect": "%"}, "values": [{"smiles": "O=C(O)c1ccc(S(=O)(=O)Nc2ccccc2CC(F)(F)F)c(F)c1", "Percent Effect": -4.395}, {"smiles": "COc1cccc(OC)c1-c1ccnc2cc(CC(=O)NC3CC3)nn12", "Percent Effect": 130.6}, {"smiles": "CN(C)c1ncnc2c1CCN(S(=O)(=O)c1ccccc1C(F)(F)F)C2", "Percent Effect": 15.95}, {"smiles": "O=C(c1ccc(Cl)cc1)N1CCn2c(nn(-c3ccc(Cl)cc3)c2=O)C1", "Percent Effect": 107.9}, {"smiles": "CCN(C)S(=O)(=O)N1CCC(C(O)c2ccc(F)cc2)CC1", "note": "(stereo unspecified)", "Percent Effect": -5.224}, {"smiles": "COCc1nc(C(=O)NS(=O)(=O)c2ccc(F)c(F)c2)cs1", "Percent Effect": -13.23}, {"smiles": "Cc1ccc(CN2C[C@@H]3C[C@H](C(=O)NCC4CC4)N(C)[C@@H]3C2)o1.O=C(O)C(F)(F)F.O=C(O)C(F)(F)F", "Percent Effect": 102.8}, {"smiles": "O=C(CC1CCCO1)NCc1ccc(Br)cc1F", "note": "(stereo unspecified)", "Percent Effect": 3.91}, {"smiles": "CNS(=O)(=O)c1ccc(CNC(=O)NCc2cc[nH]n2)cc1", "Percent Effect": -14.1}, {"smiles": "O=C(c1cccc(-c2ncc[nH]2)c1)N1CCC(N2CCCC(O)C2)CC1", "note": "(stereo unspecified)", "Percent Effect": -7.829}, {"smiles": "O=C(NC1CC1)N1CCc2ccc(=O)n(CCN3CCCC3)c2CC1.O=C(O)C(F)(F)F", "Percent Effect": -8.445}, {"smiles": "CCOCC1CN(CC2CC2)Cc2cnn(C)c21", "note": "(stereo unspecified)", "Percent Effect": -17.33}, {"smiles": "Cc1ccc(N[C@@H]2CN(Cc3cc(C)on3)C[C@@H]3CCCO[C@@H]32)nn1.O=C(O)C(F)(F)F.O=C(O)C(F)(F)F", "Percent Effect": 92.65}, {"smiles": "CO[C@H]1CN(S(=O)(=O)c2ccccc2F)C[C@@]12CCCO2", "Percent Effect": 166.4}, {"smiles": "Cc1ccc2c(n1)N(CCN(C)C)CCN(C(=O)c1cccs1)C2.O=C(O)C(F)(F)F.O=C(O)C(F)(F)F", "Percent Effect": -13.61}, {"smiles": "CC1c2ncc(CNC(=O)C3CC3)n2CCN1Cc1cccnc1.O=C(O)C(F)(F)F.O=C(O)C(F)(F)F", "note": "(stereo unspecified)", "Percent Effect": 100.5}, {"smiles": "Cc1nn(-c2ccccc2)c(C)c1CNC(=O)NC1CC(=O)N(C)C1", "note": "(stereo unspecified)", "Percent Effect": 1.592}, {"smiles": "CC(C)OC(C)c1nnc(SCC(=O)O)n1-c1ccc(F)cc1F", "note": "(stereo unspecified)", "Percent Effect": 15.24}, {"smiles": "O=C(O)C(F)(F)F.O=C1COC2(CCN(Cc3cccs3)CC2)CN1c1ccccc1", "Percent Effect": -12.07}, {"smiles": "CS(=O)(=O)c1cc(Cl)cnc1C1CCN(C(=O)C2CC2)CC1", "Percent Effect": 82.8}, {"smiles": "CN(C(=O)c1ccncc1F)c1ccccc1S(C)(=O)=O", "Percent Effect": 0.2118}, {"smiles": "O=C(NCC1(N2CCOCC2)CCSC1)Nc1ccccn1", "note": "(stereo unspecified)", "Percent Effect": 27.17}, {"smiles": "CN(C)c1nccnc1C1CCCN(c2cnccn2)C1", "note": "(stereo unspecified)", "Percent Effect": 115.4}, {"smiles": "c1ccc(Cn2ccnc2CNC2CCCOc3ccccc32)cc1", "note": "(stereo unspecified)", "Percent Effect": -11.7}, {"smiles": "Cc1cc(NC(=O)CN2CCc3cnc(C)nc3C2)on1", "Percent Effect": -3.742}, {"smiles": "CN(Cc1cc[nH]n1)C(C(=O)O)c1ccc(Cl)cc1", "note": "(stereo unspecified)", "Percent Effect": -11.22}, {"smiles": "CCOc1ccc(NC(=O)Cc2cc(C)[nH]n2)cc1CO", "Percent Effect": -2.214}, {"smiles": "CCc1nc(C2CCCN2C(=O)c2ncoc2CC)no1", "note": "(stereo unspecified)", "Percent Effect": 6.406}, {"smiles": "COCC(=O)N1CCN(C(C)C(=O)NC(C)C)CC1", "note": "(stereo unspecified)", "Percent Effect": 2.538}, {"smiles": "CCO[C@@H]1CCN(C(=O)c2ccc[nH]2)[C@@H]1Cc1cccnc1.O=C(O)C(F)(F)F", "Percent Effect": 0.6367}, {"smiles": "O=C(C1CCCO1)N1CCc2onc(-c3ccc(Cl)cc3)c2C1", "note": "(stereo unspecified)", "Percent Effect": 0.5907}, {"smiles": "CS(=O)(=O)N1CCC(N2CCCC2c2ccccn2)CC1", "note": "(stereo unspecified)", "Percent Effect": -15.97}, {"smiles": "CN1CCN(C)C2(CCN(C(=O)CC(F)(F)F)CC2)C1=O", "Percent Effect": 104}, {"smiles": "CCc1nnc2ccc(NCC3(O)CCOCC3)nn12", "Percent Effect": -3.397}, {"smiles": "N#Cc1cccc(S(=O)(=O)NC2CCN(CC(F)(F)F)C2)c1", "note": "(stereo unspecified)", "Percent Effect": 11.74}, {"smiles": "O=C(c1ccc2c(c1)OCO2)N1CCN(c2cnccn2)CC1", "Percent Effect": -2.532}, {"smiles": "COc1ccc(Cl)cc1NCC(=O)NCCNc1ncccn1", "Percent Effect": 100.4}, {"smiles": "CCn1c(N)nc2cc(C(=O)N3CCCN(C)CC3)cnc21", "Percent Effect": -5.515}, {"smiles": "CCOc1ccc(CNCCCn2ccnc2)cc1Cl.Cl.Cl", "Percent Effect": 1.454}, {"smiles": "Cc1cc(NC(=O)N(CC2CCOC2)C2CC2)no1", "note": "(stereo unspecified)", "Percent Effect": -8.865}, {"smiles": "CCC(C(=O)NCc1ccn(-c2ccc(F)cc2)n1)N1CCCC1=O", "note": "(stereo unspecified)", "Percent Effect": 13.5}, {"smiles": "COc1ccc(S(=O)(=O)NCCC(O)c2ccccc2)c(C)c1", "note": "(stereo unspecified)", "Percent Effect": 8.858}, {"smiles": "O=C(NCC1CCN(CCc2ccccc2)C1)NCC1(O)CCC1", "note": "(stereo unspecified)", "Percent Effect": -8.264}, {"smiles": "COCC(=O)N[C@H]1C[C@@H](Cc2cc(CN3CCOCC3)on2)C1(C)C", "Percent Effect": -1.513}, {"smiles": "O=C(c1ccncc1)N1Cc2ccccc2OC2(CCOCC2)C1", "Percent Effect": -8.514}, {"smiles": "CC(C)NC(=O)CCNC(=O)Nc1cnn(-c2ccccc2F)c1", "Percent Effect": -8.567}, {"smiles": "CC(C)C(C)(C#N)NC(=O)Cn1cc(-c2ccccc2)cn1", "note": "(stereo unspecified)", "Percent Effect": -4.052}, {"smiles": "O=C(N[C@@H]1CN(Cc2ccco2)[C@@H]2CCCO[C@@H]21)c1cscn1", "Percent Effect": 106.9}, {"smiles": "O=C(NCc1ccco1)[C@@]12CCO[C@@H]1CCN(Cc1nccs1)C2", "Percent Effect": -2.827}, {"smiles": "Cc1cc(CN2C[C@H](OCC3CCOCC3)[C@H]3COC[C@H]32)oc1C.O=C(O)C(F)(F)F", "Percent Effect": 99}, {"smiles": "COc1cc(C)nc(N2CCN(C(=O)CCc3cscn3)CC2)n1", "Percent Effect": -12.29}, {"smiles": "O=C(c1ccc(C2CCCO2)s1)N1CCOCC1", "note": "(stereo unspecified)", "Percent Effect": 12.38}, {"smiles": "Nc1cc2c(nn1)CCN(C(=O)c1csc(-c3ccccc3)n1)C2", "Percent Effect": 1.599}, {"smiles": "Cn1c(C(N)=O)ccc1-c1ccccc1", "Percent Effect": 3.483}, {"smiles": "CN(C)S(=O)(=O)CCCOc1cccc(-n2ccnc2)c1", "Percent Effect": -3.335}, {"smiles": "CNc1ncc(CN(C)c2nc(C)c3ccc(S(C)(=O)=O)cc3n2)cn1", "Percent Effect": 9.72}, {"smiles": "FC(F)(F)CCN(Cc1ccon1)C1CCC1", "Percent Effect": 0.2197}, {"smiles": "COCCNc1ncc(-c2cccc(OC)c2)c(-c2nccn2C)n1", "Percent Effect": 73.04}, {"smiles": "CC(=O)Nc1ccc2nc(-c3nccn3CCCN(C)C)ccc2c1", "Percent Effect": 3.374}, {"smiles": "O=C(Nc1nnc(C2CC2)s1)NC1CCOc2ccccc21", "note": "(stereo unspecified)", "Percent Effect": -5.522}, {"smiles": "Cc1ccc([C@@H]2CN(C(=O)c3cc[nH]c3)C[C@H]2NC(=O)C2CC2)cc1", "Percent Effect": 18.05}, {"smiles": "Cc1cccc(CN2CCCC2c2cncc(Nc3nncs3)n2)c1", "note": "(stereo unspecified)", "Percent Effect": 111.5}, {"smiles": "Cc1cccc2c(CCNC(=O)[C@H](N)c3ccccc3)c[nH]c12", "Percent Effect": -3.898}, {"smiles": "O=C(O)CCc1cc2n(n1)CCCN(C(=O)c1ccc(Cl)s1)C2", "Percent Effect": -14.6}, {"smiles": "O=C(Nc1ccc(F)cc1-c1nc(C2CC2)no1)N1CC[C@@H](O)C1", "Percent Effect": 96.09}, {"smiles": "COCc1nc(N2CCC(CCO)CC2)c2cnn(C)c2n1", "Percent Effect": -4.999}, {"smiles": "Cn1ncc(NCc2cc(F)cc(F)c2)c(Cl)c1=O", "Percent Effect": -8.673}, {"smiles": "CCO[C@@H]1C[C@H]2CN(S(=O)(=O)c3cccs3)CCN2C1.O=C(O)C(F)(F)F", "Percent Effect": -4.424}, {"smiles": "CC(C)c1nc(C2CCCN(C(=O)CCCn3cncn3)C2)no1", "note": "(stereo unspecified)", "Percent Effect": 2.854}, {"smiles": "O=C(C1CCCCN1Cc1nc(-c2ccco2)no1)N1CCCC1", "note": "(stereo unspecified)", "Percent Effect": -6.382}, {"smiles": "CC(=O)N1CCCC1c1nc(C)no1", "note": "(stereo unspecified)", "Percent Effect": 122.1}, {"smiles": "Cc1ccc(C(CNC(=O)Nc2cn[nH]c2)N2CCOCC2)o1", "note": "(stereo unspecified)", "Percent Effect": 59.24}, {"smiles": "O=C(c1ccco1)N(CC(F)(F)F)C1CCOCC1", "Percent Effect": -3.164}, {"smiles": "Cc1cccc(CC(=O)N2CCCCC2CN)c1.Cl", "note": "(stereo unspecified)", "Percent Effect": -0.4794}, {"smiles": "CCOCCC(=O)N1CCCN(Cc2csc(CC)n2)CC1", "Percent Effect": -3.622}, {"smiles": "CC(=O)NCC1CCN(c2ccnc3ccc(Br)cc23)CC1", "Percent Effect": 3.515}, {"smiles": "Fc1cccc2ncnc(NCC3(N4CCOCC4)CCSC3)c12", "note": "(stereo unspecified)", "Percent Effect": -8.869}, {"smiles": "Cc1nc(CN(C)C2CCN(CCCc3ccccc3)C2)no1", "note": "(stereo unspecified)", "Percent Effect": 119.3}, {"smiles": "COC1CN(C(=O)Nc2ccccc2)CCC(=O)N(C)c2ccccc21", "note": "(stereo unspecified)", "Percent Effect": 93.19}, {"smiles": "Cc1csc(CNC(=O)NCC(O)c2ccccc2)n1", "note": "(stereo unspecified)", "Percent Effect": 14.77}, {"smiles": "CCc1ncnc2c1CCN(c1ncc(F)cn1)CC2", "Percent Effect": -14.13}, {"smiles": "Cc1cc(CN[C@H](C(N)=O)[C@@H](C)O)c(C)s1", "Percent Effect": -13.15}, {"smiles": "Cc1ccc(NC(=O)Cn2cc(I)cn2)cc1", "Percent Effect": 92.57}, {"smiles": "Cc1cc(C(=O)N2CCCC3(CCCN3Cc3cccnc3)C2)[nH]n1", "note": "(stereo unspecified)", "Percent Effect": 0.008691}, {"smiles": "COCC1CC2(CCN(C(=O)c3ccccc3C)CC2)CN1C(C)C.O=C(O)C(F)(F)F", "note": "(stereo unspecified)", "Percent Effect": 101.7}, {"smiles": "Cc1ccoc1C(=O)N1CCC(n2cc(CO)nn2)CC1", "Percent Effect": -7.426}, {"smiles": "OCCN1CCN(Cc2coc(-c3ccc(Cl)cc3)n2)CC1", "Percent Effect": 12.92}, {"smiles": "Cc1nc(=O)c2ccccc2n1C1=CCN(CC(=O)N2CCCC2)CC1", "Percent Effect": 121.3}, {"smiles": "CCS(=O)(=O)Nc1cnn(Cc2cccc(C)c2)c1", "Percent Effect": 89.42}, {"smiles": "COc1cc(Cl)ccc1C(=O)NCC(=O)Nc1nccs1", "Percent Effect": -9.549}, {"smiles": "Cc1cc(C[C@@H]2COC[C@@H]2NC(=O)CCN2Cc3ccccc3C2)on1", "Percent Effect": -14.09}, {"smiles": "c1ccc(Cn2cccn2)c(CN2CCCCC2CCn2ccnc2)c1", "note": "(stereo unspecified)", "Percent Effect": -5.854}, {"smiles": "N#CCCN(Cc1cccnc1)C(=O)c1cccc(-n2cnnn2)c1", "Percent Effect": -18.3}, {"smiles": "O=C(NCC1CC(=O)N(CCc2ccccc2)C1)c1ccc[nH]1", "note": "(stereo unspecified)", "Percent Effect": -4.58}, {"smiles": "O=C(Nc1cccnc1)[C@H]1C[C@@H]2CCN(c3nncs3)C[C@H]2O1.O=C(O)C(F)(F)F.O=C(O)C(F)(F)F", "Percent Effect": 12.63}, {"smiles": "Cc1cnn(CCNCc2c(C)nn(CCO)c2C)c1", "Percent Effect": 8.317}, {"smiles": "O=C1c2cc(Br)cc(Br)c2OCC1(CN1CCCC1)CN1CCCC1", "Percent Effect": 108.8}, {"smiles": "CCN(Cc1c(F)cccc1Cl)c1cc(C2CCNCC2)nc(C)n1", "Percent Effect": 117.3}, {"smiles": "COCCC1(CNC(=O)NCC2CN(C)CCN2C)CCC1", "note": "(stereo unspecified)", "Percent Effect": -22.96}, {"smiles": "COc1ccc(Br)cc1CCC(=O)N1CCC(O)CC1", "Percent Effect": -2.628}, {"smiles": "COCCN(Cc1nccs1)C(=O)c1cc(-c2ccc(C)o2)n[nH]1", "Percent Effect": -13.35}]}]}
